Compounds with a hit are over-represented: about 0.43% of the library has one in this group of screens.
GAA glycogen = qHTS Assay for Inhibitors and Activators of Human alpha-Glucosidase Cleavage of Glycogen; actives 0.38% (n = 300,000); Lysosomal alpha-glucosidase (Homo sapiens), P10253; Potency, µM (doses to about 76.4 µM), inactives show top-dose activity change, negative = inhibition, usual class: inhibitors; recombinant GAA, glycogen substrate, Amplex Red glucose oxidase fluorescence;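 also: potency is read from the fitted curve at half-maximal effect; 0% = full enzyme reaction and -100% = no-enzyme basal signal; the screen sought inhibitors and activators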
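Recombinant enzyme (4 nM final) with compounds titrated up to 77 uM and bovine liver glycogen (30 ug) in citrate pH 5.0, 0.01% Tween-20, 37 C 40 min. Released glucose detected by Amplex Red/glucose oxidase (Ex 573/Em 610); AC50 from Hill fits.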
N370S GC = qHTS Assay for Inhibitors and Activators of N370S glucocerebrosidase as a Potential Chaperone Treatment of Gaucher Disease; Lysosomal acid glucosylceramidase (Homo sapiens), P04062; actives 0.092% (n = 330,000); N370S GC spleen homogenate, 4MU-glucoside fluorescence; AID 2101, 2009; Potency, µM (top dose mostly 59.4 µM), for the others: at the top dose activity change, negative = inhibition, hits mostly inhibitors;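 also: potency is read from the fitted curve at half-maximal effect; 0% = full enzyme activity and -100% = no enzyme basal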
GAA inhib = qHTS Assay for Inhibitors of Human alpha-Glucosidase as a Potential Chaperone Treatment of Pompe Disease | actives 0.005% (n = 200,000) | Potency, µM (titrated, usually from 76.9 µM), for the others: top-dose activity change, negative = inhibition, usual class: inhibitors | Lysosomal alpha-glucosidase (Homo sapiens), P10253 | purified human GAA, 4-MU-alpha-glucoside fluorescence | AID 1466, 2008;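 also: potency is read from the fitted curve at half-maximal effect; plate controls were uninhibited enzyme wells for no effect and no-enzyme background for full effect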
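Human enzyme at 4 nM with 400 uM 4-methylumbelliferyl-alpha-D-pyranoside, citrate/phosphate buffer pH 5.0, 0.005% Tween-20, 20 min at room temperature. Compounds up to 77 uM. 4-MU fluorescence (Ex 365/Em 440) read after NaOH/glycine stop; AC50 from Hill fit.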
aGal spleen mod = qHTS Assay for Inhibitors and Activators of Human alpha-Galactosidase From Spleen Homogenate | human spleen homogenate, 4MU-alpha-Gal fluorescence, 40 min | Potency, µM (series often up to 80 µM), without a hit: top-dose activity change, negative = inhibition, hits mostly inhibitors | actives 0.008% (n = 240,000) | AID 2107, 2009;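 also: potency is read from the fitted curve at half-maximal effect; 0% = enzyme with vehicle and -100% = no enzyme basal signal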
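Inhibition or activation of alpha-galactosidase in human spleen homogenate is scored by 4-MU fluorescence after 40 min at 37C, pH 5.0, with 1 mM substrate. AC50s come from concentration-response fitted to the Hill equation.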
aGlu spleen mod = qHTS Assay for Inhibitors and Activators of Human alpha-Glucosidase From Spleen Homogenate; Lysosomal alpha-glucosidase (Homo sapiens), P10253; human spleen homogenate, 4-MU-alpha-glucoside fluorescence; Potency, µM (series often up to 79.9 µM), inactives show top-dose activity change, negative = inhibition, hits mostly inhibitors; actives 0.006% (n = 240,000); AID 2112, 2009;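 also: potency is read from the fitted curve at half-maximal effect; 0% = enzyme with vehicle and -100% = no enzyme basal signal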
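Human spleen homogenate (1 ug) with 4-methylumbelliferyl-alpha-D-glucopyranoside (1 mM final) in 50 mM citrate/phosphate pH 5.0, 0.01% Tween-20; 40 min at 37 C. Stopped at pH 10; 4-MU fluorescence Ex 365/Em 440 nm; AC50 by Hill fit.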
GLA inh pH 4.5 = qHTS Assay for Inhibitors of Human alpha-Galactosidase at pH 4.5; activity change, negative = inhibition, % at 105 µM; purified enzyme, 4-MU-alpha-Gal fluorescence, pH 4.5; 230,000 tested, under 10 active;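 also: 0% = full activity with enzyme and -100% = basal without enzyme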
Target sequence (P06280 whole entry, looked up): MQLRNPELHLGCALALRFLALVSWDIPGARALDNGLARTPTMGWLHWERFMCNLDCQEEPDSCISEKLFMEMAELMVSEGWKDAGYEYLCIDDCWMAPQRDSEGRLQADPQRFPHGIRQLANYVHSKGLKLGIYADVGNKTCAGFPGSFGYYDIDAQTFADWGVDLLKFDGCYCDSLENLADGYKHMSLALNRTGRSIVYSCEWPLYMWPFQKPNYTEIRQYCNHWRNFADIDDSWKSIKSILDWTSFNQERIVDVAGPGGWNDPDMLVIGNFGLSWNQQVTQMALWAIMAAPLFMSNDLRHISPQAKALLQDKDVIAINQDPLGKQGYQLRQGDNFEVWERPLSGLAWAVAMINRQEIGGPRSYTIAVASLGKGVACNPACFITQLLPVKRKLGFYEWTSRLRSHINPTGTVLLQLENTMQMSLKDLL
An asterisk follows results filed as active; ? = inconclusive; . = not tested or not shown; ! = not active in a repeat; [ ] = dose if it differs, or a comment. Calls follow the shape of the dose curve; as a rule, active = well fitted curve in the direction sought with a large enough effect; inconclusive = small, poorly fitted or top-dose-only effect, or another doubt; inactive = no such curve, though single readings can be large; an effect the other way counts as inactive or inconclusive.

SMILES	GAA glycogen	N370S GC	GAA inhib	aGal spleen mod	aGlu spleen mod	GLA inh pH 4.5
COc1cc(/C=C(\C#N)C(=O)N2CCCCC2)ccc1O	-2%[76.3 µM]	?	.	.	.	.
Cc1cc(O)ccc1Nc1nc(-c2cccs2)cs1	32µM*	-10%	3%	-16%	-2%	-2
CCN(CC)c1ccc(/C=N/Nc2ccccc2)c(O)c1	18µM*	2%	-10%	-1%	6%	-10
Cc1oc2c(O)c(O)ccc2c(=O)c1-c1ccccc1	8.8µM*	-12%	6%[15.4 µM]	12%	8%	4
C(=N\Nc1nc2ccccc2[nH]1)/c1ccc2c(c1)OCO2	16µM*	-4%	-7%	-2%	.	-4
CCCCCCCCCCCCCC/C(C(=O)O)=C(\C)C(=O)O	.	-7%	.	-30%	-3%	.
O=c1oc2ccccc2c(Nc2ccc(O)cc2)c1[N+](=O)[O-]	3.5µM*	.	-7%	-2%	-10%	6
Nc1nc(C2CC2)c(Sc2sc(N)nc2C2CC2)s1	6.3µM*	-13%	5%	0%	2%	-4
COC(=O)c1cc(NCc2c(F)cccc2Cl)ccc1N1CCOCC1	12µM*	-4%	0%	2%	3%	2
C#CCOCCOCCOCCNc1nc(N2CCN(C(=O)CCCCCCCCCCNC(=O)[C@H](CCCCN)n3cc(C)nn3)CC2)nc(N2CCN(C(=O)CCCCCCCCCCNC(=O)[C@@H]([C@H](C)CC)n3cc(CCCCCN)nn3)CC2)n1	.	18µM*	.	.	.	.
Fc1ccc(/C=N/Nc2nccnc2Cl)cc1	-2%[76.3 µM]	-14%	.	.	.	.
C/C(CC(=O)Nc1cc(Cl)ccc1Cl)=N\NC(N)=S	9.9µM*	-2%	1%	-12%	-5%	1
O=C1CCCC=C1[C@H](O)c1ccc([N+](=O)[O-])cc1	.	17%[12.8 µM]	.	-15%[17.5 µM]	0%[17.4 µM]	.
COc1ccc(-n2nnnc2SCC(=O)c2ccc(O)c(O)c2)cc1	8.8µM*	-7%	-10%	-2%	-5%	-4
C=CC[C@@H]1/C=C(\C)C[C@H](C)C[C@H](OC)[C@H]2O[C@@](O)(C(=O)C(=O)N3CCCC[C@H]3C(=O)O[C@H](/C(C)=C/[C@@H]3CC[C@@H](O)[C@H](OC)C3)[C@H](C)[C@@H](O)CC1=O)[C@H](C)C[C@@H]2OC	.	-11%	.	-1%	-9%	.
O=C1/C(=C/c2ccc(O)c(O)c2)Oc2cc(O)ccc21	22µM*	-26%	.	-4%	-2%	-3
C=CCNC(=S)NNc1nc(Nc2ccccc2)nc(N2CCCCC2)n1	16µM*	10%	8%	-25%	-9%	-9
Cn1c(-c2cccc([N+](=O)[O-])c2)cnc1NCc1cccc([N+](=O)[O-])c1	22µM*	-13%	-6%	1%	-4%	9
Fc1ccc(Nc2nc(-c3ccoc3)nc3ccccc23)cc1	.	16µM*	.	4%	5%	.
Cc1ccc(-c2nc3cccc(C)n3c2Nc2ccc3c(c2)OCO3)o1	1.8µM*	.	.	.	.	.
Cn1c(-c2ccc3c(c2)OCO3)cnc1NCc1ccc(Cl)cc1	?	6%	1%	-3%	-23%	-8
COc1cc(/C=N/n2c(-c3ccccc3)n[nH]c2=S)cc(OC)c1O	?	-11%	.	5%	-1%	-2
Cc1ccc2[nH]c(=O)c(-c3nc4ccccn4c3NCc3ccco3)cc2c1	32µM*	0%	-6%	-2%	4%	-4
CN(C)c1ccc(N=NS(=O)(=O)O)cc1	.	-17%	.	-4%	-12%	.
C#CCOCCOCCOCCNc1nc(N2CCN(C(=O)CCCCCCCCCCNC(=O)[C@H]([C@@H](C)CC)n3cc(CCCCCN)nn3)CC2)nc(N2CCN(C(=O)CCCCCCCCCCNC(=O)[C@@H]([C@H](C)CC)n3cc(CCCCCN)nn3)CC2)n1	.	18µM*	.	.	.	.
SMILES	GAA glycogen	N370S GC	GAA inhib	aGal spleen mod	aGlu spleen mod	GLA inh pH 4.5
Nc1cc(Br)c(N)c(Br)c1	32µM*	-9%	4%	-7%	-3%	6
O=[N+]([O-])c1cc(-c2nnc(Nc3ccc(O)cc3)c3ccccc23)ccc1N1CCOCC1	16µM*	?	-4%	-3%	-1%	-4
COc1cccc([C@@H]2Oc3ccc(OC)cc3C(=O)[C@H]2OC(=O)NS(=O)(=O)c2ccc(F)cc2)c1	.	-2%	.	8%	5%	-14
C=CCn1c(-c2csc(-c3ccccc3)n2)n[nH]c1=S	-7%	4%	-2%	7%	6%	2
Cc1cccc(N2CCN(C(=O)C3CCCN(S(=O)(=O)c4ccc5c(c4)oc(=O)n5C)C3)CC2)c1C (centres undefined)	-17%[76.3 µM]	.	.	.	.	.
O=C1CC(c2ccc(Cl)cc2)Sc2nc(-c3ccc(F)cc3)nn21 (centres undefined)	-10%[76.3 µM]	.	.	.	.	.
CCOc1ccc(S(=O)(=O)N(CC(=O)NCCc2ccc(OC)cc2)c2ccccc2)cc1	-5%[76.3 µM]	.	.	.	.	.
CC(C)c1ccc(/C=N/Nc2cc(N3CCOCC3)nc(N3CCOCC3)n2)cc1	-5%	-12%	-8%	4%	2%	-10
NC(N)=NCCC[C@H](NC(=O)CC1(CC(=O)N2CCN(C3c4ccccc4NC(=O)c4ccccc43)CC2)CCCC1)C(=O)NCCn1c(=O)n(-c2ccccc2)n(-c2ccccc2)c1=O (some centres undefined)	.	18µM*	.	-3%	-3%	-13
COc1ccc2[nH]cc(CCNc3ncncc3-c3ccc4c(c3)OCO4)c2c1	.	-11%	.	-3%	0%	.
Cc1cccc(C)c1Nc1c(-c2ccsc2)nc2cccc(C)n12	-19%[76.3 µM]	.	.	.	.	.
Nc1nc(-c2ccccc2)c(N=Nc2ccccc2Cl)s1	3%	10µM*	-8%	-4%	-7%	-7
C(=N\N1CCN(C2c3ccccc3-c3ccccc32)CC1)/c1ccncc1	-10%	-12%	2%	-2%	-5%	-6
Cc1ccc(S(=O)(=O)NNc2nc3ccccc3nc2C(F)(F)F)cc1	28µM*	8%	-11%	14%	9%	1
Oc1ccc(Nc2nc(-c3ccc4ccccc4c3)cs2)cc1	5.6µM*	?	?	10%	10%	2
CCOc1cc2c3c(c1)C1(Nc4ccccc4S1)C(=O)N3C(C)(C)CC2C (centres undefined)	35µM*	15%	-7%	-2%	-1%	-6
Nc1nc(N2CCN(c3ccccc3)CC2)n[nH]1	10µM*	9%	7%	3%	9%	-3
O=C(CCc1ccc(O)cc1)c1c(O)cc(O)cc1O	31µM*	18µM*!	.	-1%	0%	-14
CCc1cc(C(c2ccccn2)N2CCN(C)CC2)c(NC(=O)c2ccccc2)s1 (centres undefined)	-4%	14µM*	-7%	2%	0%	-25
C=CCNC(=S)Nc1ccc(N(C)C)cc1	3.1µM*	1%	-5%	-2%	-2%	-7
CCN(CC)c1ccc(NC(=S)NC(=O)c2ccco2)cc1	11µM*	-4%	13%	-1%	-9%	6
Cc1ccc2nc(-c3ccc(SCC(=O)O)nc3)[nH]c2c1	3%	14%	3%	4%	-1%	-3

Assay outcomes (PubChem BioAssay)
